In all, about 300,000 compounds went through this assay and about 37,000 (12%) were called active. This is one part of a sample in which actives are shown more often than they occur. Values without a mark were called inactive. Cut-off read from the data, not from the text of the source: active = max response mostly above about 13% (no sharp cut-off); inactive = mostly below about 14%.

A short description of this experiment: Cycloheximide Counterscreen for Small Molecule Inhibitors of Shiga Toxin. Note: read at 38.3 µM for the half of the compounds with a filed dose; 0% is about no effect. Conditions: cell reporter, cycloheximide protein synthesis inhibition counterscreen; stronger effect = higher value. Background: A counterscreen serves to expose hits that act by an unwanted route or on another target.
As for `Cc1ccc(CN(C)Cc2cc(=O)oc3cc(C)c(Cl)cc23)cc1`, the max response was 8.9%.

As for `Cc1scc(C(=O)NNC(=S)NCC(C)C)c1C`, the max response was -0.894%.

On to `Cc1cccc(NC(=S)N2CCCC(c3nc4ccccc4[nH]3)C2)c1` (stereo not drawn), for which the max response is 2.24%.

For the compound `Cc1cc2c(cc1C)NC(c1ccccn1)C1=C(CC(C)(C)CC1=O)N2` (stereo not drawn), the max response is 28% (active).

As for `O=C(N/N=C/c1ccco1)c1ccc(NC(=O)C2CC2)cc1`, the max response was 2.6%.

Take `Cc1ccc2c(CSc3nncs3)cc(=O)oc2c1`: the max response is 26.8% (active).

For `COC(=O)c1ccc(NCC(=O)c2ccccc2)cc1`, the max response is 29.7% (active).

As to `Cc1cccc(NC(=O)C2CCCN(C(=O)NCc3ccccc3)C2)c1C` (stereo not drawn), the max response is 1.32%.

As to `Cc1ccc(/C([O-])=C(/C(=S)NCc2ccco2)[n+]2ccccc2)cc1[N+](=O)[O-]`, the max response was -1.29%.

Consider `NS(=O)(=O)c1cccnc1Nc1cccc(Cl)c1`, for which the max response is 5.31%.

Turning to `O=C(Nc1nnc(Cc2ccc(Cl)cc2)s1)c1cccnc1`, the max response is 1.24%.

Take `CC1=C(C(N)=O)C(c2ccc(Br)cc2)n2ncnc2N1` (stereo not drawn): the max response is -0.44%.

`COc1cc(-c2n[nH]c(=S)n2Cc2ccccc2)cc(OC)c1OC`: the max response was -3.31%.

Regarding `COc1cc2c(cc1OC)C(C(=O)Nc1cc(C)c(OC)c(C)c1)CC(=O)N2` (stereo not drawn), the max response is -2.52%.

Regarding `Cc1[nH]c2ccccc2c1/C=N/NC(=O)CNC(=O)c1ccc2c(c1)OCO2`, the max response is -0.0106%.

Turning to `Cc1ccc(OCC(=O)Nc2ccc3oc(=O)ccc3c2)cc1C`, the max response was -4.02%.

`COc1ccc(C)cc1Nc1n[n+](-c2ccccc2)c(-c2cccc(Cl)c2Cl)s1`: the max response was -1.46%.

In the case of `COC(=O)c1c(C)[nH]c(C(=O)/C=C/c2ccc(Cl)cc2)c1C`, the max response was 30.8% (active).

In the case of `CCCNC(=O)c1ccc(Cl)c(Cl)c1`, the max response is -2.92%.

On to `Cc1c(CCC(=O)N[C@@H](CC(C)C)C(=O)O)c(=O)oc2c(C)c3oc4c(c3cc12)CCCC4`, for which the max response was -2.26%.

On to `Cc1cccc(-c2nc(CS(=O)CC(=O)NC(C)CCc3ccccc3)c(C)o2)c1` (stereo not drawn), for which the max response is -0.794%.

Turning to `Cc1cccc(C)c1NC(=O)N1CC(C)OC(C)C1` (stereo not drawn), the max response was -0.915%.

`O=C(Nc1cccnc1Cl)c1cc(-c2ccccc2O)on1`: the max response is 17%.

On to `CC1(c2ccc3ccccc3c2)NC(=O)N(CC(N)=O)C1=O` (stereo not drawn), for which the max response is -1.55%.

Take `CCOc1ccc(Nc2nc(Cl)nc(N3CCN(c4ccc(OC)cc4)CC3)n2)cc1`: the max response was 1.38%.

For the compound `Cc1cc(C)c2nc(NC(=O)C3CCCO3)sc2c1` (stereo not drawn), the max response was 44.3% (active).

In the case of `Cc1cccc(NC(=O)c2ccc3c(=O)n(CC4CCCO4)c(=S)[nH]c3c2)c1` (stereo not drawn), the max response is 10.1%.

Regarding `COc1cc(OC)cc(C(=O)N[C@H](C(=O)OCC(=O)NC(C)c2ccccc2)C(C)C)c1` (stereo partly drawn), the max response was 6.33%.

For the compound `COc1cc2c(cc1/C=C1/NC(=O)N(c3ccccc3)C1=O)OCO2`, the max response was 6.72%.

For the compound `COc1cc(C(=O)N2C(=O)c3cccc(N)c3C2=O)cc(OC)c1OC`, the max response is 2.15%.

Regarding `O=C(NCC(c1cccs1)N1CCOCC1)c1cc(-c2ccccn2)nc2ccccc12` (stereo not drawn), the max response is -1.88%.

In the case of `CN(C)c1ccc(NC(=S)N(CCc2ccccc2)C2CC(=O)N(c3c(Cl)cccc3Cl)C2=O)cc1` (stereo not drawn), the max response is 9.01%.

Consider `Cc1ccc(NC(=O)Nc2nnc(-c3ccncc3)s2)cc1`, for which the max response was -1.9%.

Regarding `CCS(=O)(=O)n1nc(-c2ccccc2)nc1SCc1ccccc1`, the max response is 62.5% (active).

With `CN(Cc1ccccc1)S(=O)(=O)c1nnc(NC(=O)c2ccccc2F)s1`, the max response is -3.23%.

Regarding `COCc1c(N)c(C)nc(Cl)c1C#N`, the max response was 14% (active).

On to `CCCCn1c(N)c(N(CCC(C)C)C(=O)c2ccc([N+](=O)[O-])o2)c(=O)[nH]c1=O`, for which the max response is -1.97%.

With `O=C(COC(=O)C1CCCCC1)Nc1ccc([N+](=O)[O-])cc1`, the max response was 24.8% (active).

Consider `Cc1sc2ncn(CC(=O)NCCCC(=O)N3CCN(c4ccccc4F)CC3)c(=O)c2c1C`, for which the max response was -3.83%.

Consider `C[N+](C)(C)CCNC(=O)c1cc[n+](Cc2ccccc2)c(/C=N/O)c1`, for which the max response was -2.41%.

As for `Cc1ccc(S(=O)(=O)NC2CCCCCC2)cc1C(N)=O`, the max response was -1.91%.

As for `CCN1C(=O)C(CC(=O)Nc2cc(C)ccc2C)SC1=Nc1ccc(S(N)(=O)=O)cc1` (stereo not drawn), the max response is -7.73%.

Regarding `CSCCC(NS(=O)(=O)c1ccccc1F)C(=O)N1CC=C(c2ccccc2)CC1` (stereo not drawn), the max response was -2.39%.

As for `Cc1cc2c(cc1C)N(C(=O)CN1C(=O)c3ccccc3C1=O)C(C)(C)c1ssc(=S)c1-2`, the max response was -0.934%.

Regarding `CN(CCOc1ccccc1)C(=O)c1cc(COc2c(F)cccc2F)on1`, the max response is 15.4%.

For `COc1ccc(/C=N/NC(=O)c2cccc(C(F)(F)F)c2)cc1`, the max response is 6.57%.

Take `CC1(C)CC(=O)C(C2c3ccccc3S(=O)(=O)c3ccccc32)C(=O)C1`: the max response was 7.14%.

Take `Cc1c(C(=O)Nc2ccccc2)sc2nc3n(c(=O)c12)CCCCC3`: the max response was 36.1% (active).

For the compound `O=C(Nc1ccc2oc(-c3ccccc3F)nc2c1)c1ccco1`, the max response is 47.3% (active).

As to `CCOC(=O)CSC1=N/C(=C/c2ccc(-n3cncn3)cc2)C(=O)N1C(C)=O`, the max response was -4.18%.

Take `Cc1cc(C)n2nc(CNS(=O)(=O)c3c(F)c(F)c(F)c(F)c3F)nc2n1`: the max response was 1.02%.

For the compound `O=C(NNC(=O)c1csc(-c2cccnc2)n1)Nc1ccc(Cl)cc1`, the max response is 1.7%.

`COc1ccc(C2=NS(=O)(=O)N(C)C(C(=O)N(C)Cc3ccccc3)=C2)cc1`: the max response was -2.93%.

On to `O=C1C2C3C=CC(C4CC34)C2C(=O)N1/N=C/c1ccc(-c2ccccc2[N+](=O)[O-])o1` (stereo not drawn), for which the max response is 13.3% (active).

`COc1ccc(NC(=O)CN(C)S(=O)(=O)c2ccccc2)cc1OC`: the max response was -1.84%.

For `CN(C)CCNC(=O)c1[nH]nc2c1CCc1ccccc1-2`, the max response is 41.8% (active).

On to `CCn1c(=N)n(CC(=O)c2cccc(OC)c2)c2ccccc21`, for which the max response is 35.3% (active).

Take `Cc1cc(N2CCN(c3ccccc3)CC2)nc(N2CCOCC2)n1`: the max response is -2.2%.

Consider `COC(=O)c1ccc(N2CCOCC2)c(NC(=O)c2ccc(Br)o2)c1`, for which the max response was -2.23%.

In the case of `CCOC(=O)c1c(NC(=O)/C=C/c2ccco2)sc(C)c1C`, the max response was -2.54%.

As for `CC(=O)c1cnc(-c2ccccc2)s1`, the max response is 35.2% (active).

Consider `Cc1nn2c3ccccc3nc2n(C)c1=O`, for which the max response is -2.2%.

As to `CCn1c(CSCc2c(Cl)cccc2Cl)n[nH]c1=S`, the max response is 7.21%.

On to `O=c1[nH]c(CCl)nc2cc(-c3ccc(Cl)cc3)sc12`, for which the max response was 3.01%.

For `Cc1nc2c(C(=O)NCc3cccs3)cnn2c(C)c1Cc1ccc(F)cc1`, the max response was 0.665%.

`COc1ccc(C)cc1N(CC(=O)N1CCCC1)S(=O)(=O)c1ccccc1`: the max response is 9.95%.

Regarding `COc1ccc(C(=O)COC(=O)CNC(=O)c2cccs2)cc1Br`, the max response was -4.46%.

As to `O=C1c2ccccc2NC(c2ccccn2)N1NS(=O)(=O)c1ccccc1` (stereo not drawn), the max response is 3.3%.

Take `COc1ccc(C(=O)Nc2ccnn2C2CCN(Cc3ccncc3)CC2)cc1`: the max response is 7.85%.

For `CC(=O)Nc1ccc(NC(=S)NC(=O)/C=C/c2ccccc2)cc1`, the max response was 4.54%.

Turning to `O=C(c1ccc(OC2CCN(C(=O)c3cccnc3)CC2)cc1)N1CCCCCC1`, the max response was -1.68%.

For the compound `Cc1ccccc1NC(=O)Cn1cc(C(=O)C2CC2)c2ccccc21`, the max response is -4.37%.

As to `Cc1cccc(NC(=O)Nc2cccc(Oc3c(F)c(F)c(F)c(F)c3F)c2)c1`, the max response is 7.92%.

In the case of `CC1CN(C(=S)Nc2cccc(F)c2)CC(C)O1` (stereo not drawn), the max response is -2.61%.

As to `Cc1cccc(Nc2ccccc2C(=O)NCc2ccco2)c1C`, the max response was -4.07%.

Turning to `Nc1[nH][nH]c(=O)c1N=Nc1ccc2c(c1)OCO2`, the max response was 37.1% (active).

With `O=C(Nc1cccc(-c2nc3ccccc3[nH]2)c1)c1ccc(C(=O)Nc2cccc(-c3nc4ccccc4[nH]3)c2)cc1`, the max response was 48.3% (active).

As for `COc1ccc(C(=O)NCc2nnc(SCC(=O)NC3=NCCS3)n2C)cc1`, the max response was -2.2%.

As to `O=C(CCCCCn1c(=S)[nH]c2ccsc2c1=O)NC1CCCCC1`, the max response was -3.34%.

Regarding `C=CCN1C(=NC(=O)COc2ccccc2)SC2CS(=O)(=O)CC21` (stereo not drawn), the max response is -13.1%.

For the compound `Cc1cc(Cl)c(S(=O)(=O)N(C)C)cc1OCC(N)=O`, the max response was 4.25%.

Take `CS(=O)(=O)N1CCN(C(=O)CSc2ccccc2)CC1`: the max response is -1.13%.

`O=C(O)c1ccc(NC(=O)C2CCCCC2)cc1`: the max response is -1.35%.

Take `COc1ccc(S(=O)(=O)N2CCOCC2)cc1C(=O)Nc1nc2ccccc2s1`: the max response is 8.09%.

Turning to `COc1ccc(CNc2c(CO)cnc3c2cnn3C)cc1`, the max response was 8.91%.

For `CCCOc1cccc(C(=O)Nc2nnn(CCC)n2)c1`, the max response is 26.2% (active).

As to `Cc1[nH]c2ccccc2c1C(=O)CSCC(=O)O`, the max response is -0.861%.

For the compound `Cc1ccccc1N1CCN(Cc2nc(Cc3ccccc3F)no2)CC1`, the max response was -1.36%.

Consider `CC(C)=CCc1c(O)c(CC=C(C)C)c2occ(-c3ccc(O)cc3)c(=O)c2c1O`, for which the max response was 10.9% (active).

`O=C(N/N=C/c1cccc([N+](=O)[O-])c1)C1CC(=O)N(c2ccc(Br)cc2)C1` (stereo not drawn): the max response was 0.637%.

In the case of `CC(=O)NC(=S)Nc1ccc(NC(=S)NC(=O)c2ccc([N+](=O)[O-])cc2)cc1`, the max response is 10.5%.

Consider `O=C(Nc1ccc2ccccc2c1)/C(=C/c1cccc(Br)c1)NC(=O)c1ccco1`, for which the max response was -5.2%.

In the case of `O=C(Nc1ccc(S(=O)(=O)N2CCc3ccccc3C2)cc1)c1ccccc1`, the max response is -1.47%.
